Results taken from PubChem BioAssay AID1159580 (chemical genetic matrix, 2015).
Values joined by “and” are separate entries in the source; they are usually repeats but may differ in a detail not shown here. Identical values can stand only once. The campaign covered roughly 5,500 compounds. About 2,000 (36%) were called active. Inconclusive results (about 18%) are left out. Rule as the data show it: active = normalized growth mostly below about 0.91 (no sharp cut-off); inconclusive = no clear call, values can overlap the other calls; inactive = mostly above about 0.92. Some of the results follow.

Experiment: chemical genetic growth profiling, strain panel (AID 1159580);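 also: tested at 20 µM; growth read once vehicle control cultures reached saturation at 30 °C; 1 = growth at the plate median or of vehicle wells; lower values mean less growth of the strain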
Settings: S. cerevisiae deletion strains, growth OD

Measured: normalized growth

CC(=O)N[C@@H](Cc1c[nH]c2ccccc12)C(N)=O
inactive: locus YAL013W, strain DEP1, hits give low values 1.09 | locus YAL021C, strain ccr4, hits give low values 1 | locus YAL026C, strain drs2, hits give low values 1 | locus YAL030W, strain snc1, hits give low values 1.02 | locus YBL061C, strain skt5, hits give low values 1.02 | locus YBR009C, strain hhf1, hits give low values 1.01 | locus YBR021W, strain FUR4, hits give low values 1.02 | locus YBR023C, strain chs3, hits give low values 1.02 | locus YBR171W, strain sec66, hits give low values 1.01 | locus YBR229C, strain ROT2, hits give low values 0.965 | locus YBR231C, strain swc5, hits give low values 1.02 | locus YBR279W, strain paf1, hits give low values 1.01 | locus YCL011C, strain gbp2, hits give low values 1.02 | locus YCL016C, strain dcc1, hits give low values 1.01 | locus YCL029C, strain bik1, hits give low values 0.999 | locus YCL061C, strain MRC1, hits give low values 1.02 | locus YCL069W, strain vba3, hits give low values 1.02 | locus YCR088W, strain abp1, hits give low values 1.03 | locus YDL005C, strain med2, hits give low values 1.04 | locus YDL035C, strain GPR1, hits give low values 0.985 | locus YDL040C, strain nat1, hits give low values 1.02 | locus YDL074C, strain BRE1, hits give low values 0.948 | locus YDL101C, strain DUN1, hits give low values 0.977 | locus YDL134C, strain PPH21, hits give low values 0.985 | locus YDL185W, strain tfp1, hits give low values 0.972 | locus YDL192W, strain arf1, hits give low values 0.99 | locus YDR001C, strain nth1, hits give low values 1.01 | locus YDR069C, strain doa4, hits give low values 1.03 | locus YDR101C, strain arx1, hits give low values 0.997 | locus YDR137W, strain rgp1, hits give low values 1.01 | locus YDR150W, strain NUM1, hits give low values 0.972 | locus YDR159W, strain sac3, hits give low values 1.03 | locus YDR162C, strain NBP2, hits give low values 0.945 | locus YDR195W, strain ref2 1.05 | locus YDR297W, strain sur2, hits give low values 1.03 | locus YDR318W, strain mcm21, hits give low values 1 | locus YDR334W, strain swr1, hits give low values 1.01 | locus YDR335W, strain msn5, hits give low values 1 | locus YDR388W, hits give low values 1 | locus YDR392W, strain spt3, hits give low values 0.953 | locus YDR502C, strain sam2, hits give low values 0.996 | locus YEL003W, strain gim4, hits give low values 1.01 | locus YEL037C, strain rad23, hits give low values 1.02 | locus YEL061C, strain CIN8 (second series), hits give low values 1.02 | locus YEL061C, strain CIN8, hits give low values 0.99 | locus YER015W, strain faa2, hits give low values 1.02 | locus YER016W, strain bim1, hits give low values 1.01 | locus YER110C, hits give low values 1 | locus YER111C, strain swi4, hits give low values 1.01 | locus YER155C, strain BEM2 (second series), hits give low values 1.06 | locus YER155C, strain BEM2, hits give low values 1.01 | locus YER167W, strain BCK2, hits give low values 1.01 | locus YFR010W, strain ubp6, hits give low values 1.02 | locus YGL078C, strain dbp3, hits give low values 0.994 | locus YGL086W, strain mad1, hits give low values 1 | locus YGL167C, strain pmr1, hits give low values 1.01 | locus YGL173C, strain kem1, hits give low values 1.02 | locus YGL227W, strain vid30, hits give low values 1.03 | locus YGL240W, strain doc1, hits give low values 1.05 | locus YGL248W, strain PDE1, hits give low values 0.986 | locus YGL253W, strain hxk2, hits give low values 1.01 | locus YGR078C, strain PAC10, hits give low values 0.97 | locus YGR135W, strain pre9, hits give low values 0.983 | locus YGR229C, strain SMI1, hits give low values 0.973 | locus YGR252W, strain gcn5, hits give low values 1.02 | locus YHR013C, strain ard1, hits give low values 1.03 | locus YHR027C, strain rpn1, hits give low values 1.01 | locus YHR030C, strain SLT2, hits give low values 1 | locus YHR079C, strain IRE1 (second series), hits give low values 1.01 | locus YHR079C, strain IRE1, hits give low values 0.99 | locus YHR094C, strain hxt1, hits give low values 0.995 | locus YHR129C, strain ARP1, hits give low values 0.994 | locus YHR142W, strain chs7, hits give low values 1 | locus YHR200W, strain rpn10, hits give low values 1.01 | locus YIL066C, strain RNR3, hits give low values 0.973 | locus YIL073C, strain SPO22, hits give low values 1.06 | locus YIL125W, strain kgd1, hits give low values 0.989 | locus YIR030C, strain dcg1, hits give low values 1 | locus YJL092W, strain hpr5, hits give low values 1.02 | locus YJL095W, strain BCK1 (second series), hits give low values 1.02 | locus YJL095W, strain BCK1, hits give low values 0.994 and 1.02 | locus YJL115W, strain asf1, hits give low values 1.04 | locus YJL129C, strain trk1, hits give low values 1.08 | locus YJL134W, strain LCB3, hits give low values 0.997 | locus YJL154C, strain vps35, hits give low values 1.02 | locus YJL164C, strain tpk1, hits give low values 1.02 | locus YJL166W, strain qcr8, hits give low values 1.04 | locus YJL168C, strain set2, hits give low values 0.994 | locus YJL187C, strain SWE1 (second series), hits give low values 0.972 | locus YJR043C, strain POL32, hits give low values 1.05 | locus YJR066W, strain TOR1, hits give low values 0.923
